High-throughput results from PubChem.
Pol iota inh: DNA polymerase iota (human) inhibition. Pol iota fluorescent replication assay, 10 min. Potency, µM (highest dose often 115 µM), inactives show top-dose activity, negative = inhibition, most hits filed as inhibitors. 1% of 390,000 active. AID 588590
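Fluorescent replication assay read twice, at 0 min and 10 min after adding 50 nM (final) substrate. Enzyme (10 nM) and compounds were first incubated 15 min at room temperature; enzyme-free buffer wells were negative controls.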
FEN1 inh: inhibitors of human flap endonuclease 1; Recombinant FEN1 flap cleavage, fluorescence, 15 min; Potency, µM (titrated, usually from 114 µM), without a hit: at the top dose activity change, negative = inhibition, actives largely listed as inhibitors; 0.35% of 390,000 active; AID 588795; also: % is scaled to controls: 0 for no effect and ±100 for the full control effect; nearly all actives have a fitted effect of over 65% in size
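Steps: FEN1 (10 nM) dispensed; compound added by pin tool; 15 min at room temperature; substrate added to 50 nM final; reads at 0 min and 15 min; data normalized and fitted (four-parameter Hill).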
POLK inh: DNA polymerase kappa (human) inhibition; Q9UBT6; purified Pol kappa, fluorescent DNA synthesis assay, 10 min; Potency, µM (series often up to 107 µM), for inactives: at the top dose activity, negative = inhibition, usual class: inhibitors; 0.53% of 400,000 active; AID 588579; also: % is scaled to controls: 0 for no effect and ±100 for the full control effect
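Kinetic fluorescence screen: compound preincubated 15 min RT with 10 nM enzyme; 50 nM substrate (final) initiates; reads at 0/10 min.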
Pol beta inh: blocks human DNA polymerase beta activity; P06746; Pol beta primer extension/strand displacement, fluorescence kinetic; 1.3% of 340,000 active; Potency, µM (doses to about 114 µM), without a hit: at the highest dose activity change, negative = inhibition, hits mostly inhibitors; AID 485314; also: % is scaled to controls: 0 for no effect and ±100 for the full control effect
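Values derive from four-parameter Hill fits of normalized kinetic data: reads at 0 and 10 min following addition of 50 nM substrate to 10 nM Pol beta preincubated 15 min with compound.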
POLH inh: inhibitors of human DNA polymerase eta | Q9Y253 | recombinant Pol eta, fluorescent DNA replication assay | Potency, µM (top dose mostly 114 µM), for inactives: at the top dose activity change, negative = inhibition, usual class: inhibitors | 1.2% of 390,000 active | AID 588591; also: % is scaled to controls: 0 for no effect and ±100 for the full control effect
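Pol eta (10 nM) was preincubated with compounds for 15 min at room temperature, after which fluorescent replication substrate (50 nM final) was added to start the reaction. Fluorescence was read kinetically at 0 and 10 min.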
WRN inhibitor: WRN helicase (human) inhibition; Potency, µM (titrated, usually from 114 µM), for inactives: at the top dose activity change, negative = inhibition, hits mostly inhibitors; 0.46% of 360,000 active; WRN helicase unwinding, fluorescent forked duplex, kinetic; AID 651768; Q14191; also: % is scaled to controls: 0 for no effect and ±100 for the full control effect; nearly all actives have a fitted effect of over 55% in size
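Fluorescence dequenching readout, ex 525 nm/em 598 nm, kinetic mode: forked duplex DNA (100 nM final) with adjacent fluorophore and quencher unwound by WRN (20 nM final) with 2 mM ATP. Compound preincubation 15 min, room temperature.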
The depositor's hits bear a star; ? = inconclusive; . = not tested or not shown; [ ] = another dose, or the depositor's remark. Shown are actives, neighbours in structure and some others; about 2.4% of the full set was active somewhere. Calls follow the shape of the dose curve; as a rule, active = well fitted curve in the direction sought with a large enough effect; inconclusive = small, poorly fitted or top-dose-only effect, or another doubt; inactive = no such curve, though single readings can be large; an effect the other way counts as inactive or inconclusive. Potency is read from the fitted curve at half-maximal effect.

SMILES | Pol iota inh | FEN1 inh | POLK inh | Pol beta inh | POLH inh | WRN inhibitor
Cc1ccc(-c2nc3ccccc3[nH]2)cc1NC(=O)COc1ccc(Cl)cc1Cl | -25% | -6% | -6% | 20% | -10% | .
O=C(Cc1ccc(Br)cc1)NO | 24% | 0% | 3% | . | . | .
COc1cccc(/C=C2/Sc3ccc(C(=O)NCCN4CCCCCC4)cc3NC2=O)c1 | -14% | 50µM* | 6% | -3% | -14% | 3%[11.6 µM]
CCC(Cn1nnc2ccccc2c1=O)NC(=O)Nc1ccc(C)cc1C (configuration not stated) | 0% | -4% | -5% | -8% | -14% | .
CCC(C(=O)NC1CCCCC1)n1nc(C)c2sc3ccccc3c2c1=O (configuration not stated) | 13% | 0% | -6% | 2% | -15% | .
CC(C)(C)OC(=O)N1CCCC1C(=O)NC1COC2CC(n3cc(F)c(=O)[nH]c3=O)OC12 (configuration not stated) | -2% | -1% | 16% | . | . | .
O=c1oc2ccc(F)cc2c2c1C1O[C@](c3ccsc3)(Cc3c1ccc1ccccc31)O2 | . | . | . | 10µM* | . | .
Cc1ccc(C(=O)Nc2cc(-c3nc4ncccc4o3)ccc2C)c(C)c1 | 12% | 15% | 1% | 4% | 79µM* | .
COc1ccccc1OCCSc1nc2ccccc2n1CC(=O)N1CCOCC1 | 12% | 12% | -15% | 16% | -8% | .
CCc1ccccc1NC(=O)Cn1nnc(C(=O)NCc2cccs2)c1N | ? | -7% | -13% | ? | ? | -18%
CCn1c2ccccc2c2cc(NC(=O)c3coc(=O)c(Br)c3)ccc21 | . | . | . | 2% | . | .
COc1ccc(-c2nc(CSc3nncn4c3cc3occc34)c(C)o2)cc1 | ? | 7% | ? | 3.5µM* | -14% | .
OCCN1CCN(c2cc(-c3ccccc3)c3ccccc3n2)CC1 | -7% | -3% | -12% | -6% | -18% | 79µM*
Cc1ccccc1NC(=O)Cn1c(O)c(N=NC(=O)c2ccccc2O)c2ccccc21 | ? | -27% | ? | 10µM* | ? | -17%[57.1 µM]
O=C(O)Cc1ccc(C(=O)c2ccccc2)s1 | -10% | -3% | -22% | 0% | 1% | .
COc1cc(-c2cc(NC=O)c3ncc(-c4ccc(F)cc4)n3c2)cc(OC)c1OC | . | . | . | . | . | 56µM*
CNc1ccccc1 | -6% | -7% | -3% | . | -13% | 6%
N#Cc1ccc(OCC(=O)Nc2nc(-c3cccnc3)cs2)cc1 | ? | -2% | -20% | . | 50µM* | -5%[11.6 µM]
CCOCCCN1C(=O)c2[nH]nc(-c3ccccc3O)c2C1c1ccc(CC)cc1 (configuration not stated) | -13% | ? | -6% | 2% | -26% | .
COc1cc2c(cc1OC)C(COc1ccc3c(C)cc(=O)oc3c1)N(C(=O)Cc1ccc(F)cc1)CC2 (configuration not stated) | 19% | 2% | 7% | 22% | -15% | .
Cc1c(NS(=O)(=O)c2cc(C(=O)NCCN(C)C)ccc2Cl)c(=O)n(-c2ccccc2)n1C | ? | -10% | ? | 45µM* | -26% | -17%
COc1cc(C)c(Cl)cc1S(=O)(=O)n1cnc2ccccc21 | 9% | -2% | -19% | 89µM* | -12% | -11%
CC(C)CNC(=O)C1Nc2ccccc2C2C=CCC12 (configuration not stated) | ? | -20% | -15% | . | -15% | 5%
COC(=O)[C@@H]1C[C@@]2(Br)c3ccccc3N(S(=O)(=O)c3ccccc3)[C@H]2N1C(=O)OC | 89µM* | -4% | -1% | . | -17% | -12%[11.6 µM]
CC(C)OC(=O)c1cn(Cc2c(F)cccc2F)c2sc(-c3ccc(NC(=O)C(C)C)cc3)c(CN(C)Cc3ccccc3)c2c1=O | . | . | -3%[60.1 µM] | . | . | .
COc1ccc2[nH]cc(CCNc3ccnc(-c4ccc(N(C)C)cc4)n3)c2c1 | . | . | -7%[60.1 µM] | . | . | .
O=C(O)/C(=C\c1cccc(O)c1)c1ccc(S(=O)(=O)N2CCCC2)s1 | ? | -1% | ? | . | 35µM* | -4%[11.6 µM]
